Screens (PubChem)
C diff growth: C. difficile growth inhibitors, primary screen, HTS. Clostridium difficile clinical isolate growth, OD600, 24 h; stronger effect = lower value. growth activity, negative = inhibition, % at 16 µg/mL (by protocol). 86,000 tested, 0.25% active. AID 1259249, 2017;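 active = mean growth activity at or below -80% and every replicate also at or below -80%; inconclusive = mean at or below -80% but some replicate above -80%; inactive = mean growth activity above -80%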
Pf Dd2 inh: P. falciparum Dd2 growth inhibitors, primary screen, SYBR Green fluorescence, single dose replicates | 72 h; stronger effect = lower value | 94,000 tested, 2.3% active | activity change, % at 10 µM; in the data active = activity change below about -80%; inconclusive = no clear call, values can overlap the other calls
Hits are given with their value; – = inactive; ? = inconclusive; · = no result shown. Hits are enriched below; roughly 2.4% of the tested compounds scored in any of these assays.

SMILES	C diff growth	Pf Dd2 inh
Cc1ccc(S(=O)(=O)N(C)C[C@H]2OCCCC[C@H](C)Oc3ccc(NC(=O)Nc4cccc5ccccc45)cc3C(=O)N([C@H](C)CO)C[C@@H]2C)cc1	–	–
CO[C@@H]1CN(C)C(=O)c2ccc(NC(=O)CC(F)(F)F)cc2OC[C@@H](C)N(C(C)=O)C[C@@H]1C	–	–
C[C@H]1CN([C@@H](C)CO)C(=O)c2cccc(NC(=O)Nc3ccccc3)c2O[C@@H]1CN(C)Cc1ccc(C(=O)Nc2ccccc2N)cc1	–	-87.7
OC[C@H]1[C@@H](c2ccc(C3=CCCC3)cc2)[C@H]2CN(CCC(F)(F)F)CCCCN21	–	–
Cc1ccccc1-c1cnc2c(c1)C(=O)N([C@@H](C)CO)C[C@H](C)[C@H](CN(C)C(=O)CN(C)C)O2	–	–
CO[C@@H]1CN(C)C(=O)c2cc(NC(=O)NC(C)C)ccc2OC[C@H](C)N(CCC(F)(F)F)C[C@@H]1C	–	–
COC(=O)C[C@@H]1CC[C@@H]2[C@H](COc3ccc(NS(C)(=O)=O)cc3C(=O)N2C)O1	–	–
CC(C)CC#Cc1ccc2c(c1)O[C@H](CN(C)CC1CC1)[C@H](C)CN([C@H](C)CO)S2(=O)=O	–	–
C[C@@H]1CN([C@H](C)CO)C(=O)c2cc(NC(=O)CCN3CCOCC3)ccc2O[C@H]1CN(C)Cc1ccc(C(F)(F)F)cc1	–	–
COc1ccc(C#Cc2cnc3c(c2)C(=O)N([C@@H](C)CO)C[C@H](C)[C@H](CN(C)C(=O)c2ccccc2F)O3)cc1	–	-81.7
CC(C)NC(=O)Nc1ccc2c(c1)C(=O)N([C@H](C)CO)C[C@H](C)[C@H](CN(C)C(=O)CCC(F)(F)F)OCCCC[C@@H](C)O2	–	–
C[C@@H]1CCCCO[C@@H](CN(C)C(=O)Nc2cccc3ccccc23)[C@H](C)CN([C@H](C)CO)C(=O)c2cc(NC(=O)Nc3ccccc3)ccc2O1	–	–
CCCN(C)C[C@H]1Oc2ncc(C#Cc3ccc(F)cc3)cc2C(=O)N([C@@H](C)CO)C[C@H]1C	–	-86
COc1cccc(CN2CC3(CN(CC4CCOCC4)C3)c3c([nH]c4cc(OC)ccc34)[C@@H]2CO)c1	–	–
CCC(=O)N1CC2(C1)CN(S(=O)(=O)c1ccccc1)[C@H](CO)c1[nH]c3cc(OC)ccc3c12	–	–
O=C(NCC[C@@H]1CC[C@H](NC(=O)C2CC2)[C@H](CO)O1)Nc1ccc(C(F)(F)F)cc1	-95	–
COc1ccc(NC(=O)N(C)C[C@@H]2Oc3cc(-c4ccc(C)cc4)ccc3S(=O)(=O)N([C@@H](C)CO)C[C@H]2C)cc1	–	-92.7
Cc1ccc(S(=O)(=O)N(C)C[C@@H]2OCCCC[C@H](C)Oc3ccc(NC(=O)Nc4cccc5ccccc45)cc3C(=O)N([C@H](C)CO)C[C@H]2C)cc1	–	-82
C/C=C/c1cnc2c(c1)C(=O)N([C@@H](C)CO)C[C@@H](C)[C@H](CN(C)C(=O)c1ccc3c(c1)OCO3)O2	–	–
COc1cccc(NC(=O)N(C)C[C@@H]2Oc3cc(C#Cc4ccccc4)ccc3S(=O)(=O)N([C@H](C)CO)C[C@@H]2C)c1	–	-90
C[C@@H]1CN([C@@H](C)CO)S(=O)(=O)c2ccc(-c3cccc(C#N)c3)cc2O[C@H]1CN(C)Cc1cccc(F)c1	–	-84.2
C[C@@H]1CN([C@H](C)CO)C(=O)c2cc(N(C)C)ccc2O[C@@H]1CN(C)S(=O)(=O)c1ccc(F)cc1	–	–
C[C@@H]1CN([C@H](C)CO)C(=O)c2c(c3ccccc3n2C)-c2ccccc2CO[C@@H]1CN(C)C(=O)c1cc(Cl)cc(Cl)c1	–	-92
COc1ccc2c3c(n(C)c2c1)[C@@H](CO)N(Cc1ccccc1)CC31CN(S(=O)(=O)c2ccc(C)cc2)C1	–	–
O=C(c1cccc(F)c1)N1CC[C@H]2[C@H](CO)Nc3ccc(C#Cc4cccc(F)c4)cc3[C@H]21	–	-84
SMILES	C diff growth	Pf Dd2 inh
COc1ccc(CN2CC3(CCN(C(=O)Cc4ccccc4)CC3)c3c([nH]c4cc(OC)ccc34)[C@H]2CO)cc1	–	?
CCCNC(=O)[C@@H]1[C@@H](CO)[C@@H]2Cn3c(ccc(-c4cccnc4)c3=O)[C@@H]2N1Cc1cocn1	–	–
C[C@H]1CN([C@@H](C)CO)C(=O)c2cc(N(C)C)ccc2O[C@@H]1CN(C)C(=O)NC1CCCCC1	–	–
C[C@H](CO)N1C[C@H](C)[C@H](CN(C)S(=O)(=O)c2ccc(F)cc2)Oc2ncc(C#Cc3ccc(F)cc3)cc2C1=O	·	–
C[C@H](CO)N1C[C@H](C)[C@@H](CN(C)C(=O)Nc2ccccc2)Oc2cc(C#C[C@@H](C)O)ccc2S1(=O)=O	–	–
c1cc(-c2ccc(C3[C@@H]4CN(Cc5nccs5)C[C@H]3N4)cc2)ccn1 (stereo partly drawn)	–	–
COc1ccc(NC(=O)Nc2ccc3c(c2)C(=O)N([C@H](C)CO)C[C@@H](C)[C@H](CN(C)S(=O)(=O)c2ccc(OC)cc2)OCCCC[C@H](C)O3)cc1	–	–
C[C@H](CO)N1C[C@H](C)[C@H](CN(C)Cc2ccc(Cl)c(Cl)c2)Oc2c(NC(=O)CCCCCC(=O)Nc3ccccc3N)cccc2C1=O	–	-88
C[C@H]1CN([C@@H](C)CO)C(=O)c2cccc(NC(=O)c3ccncc3)c2O[C@@H]1CN(C)Cc1ccc(C(=O)Nc2ccccc2N)cc1	–	–
CCC(=O)N[C@@H]1C=C[C@H](CC(=O)NCCN2CCCCC2)O[C@H]1CO	–	–
COc1ccc(S(=O)(=O)N(C)C[C@@H]2Oc3c(NC(=O)CCCCCC(=O)Nc4ccccc4N)cccc3C(=O)N([C@H](C)CO)C[C@H]2C)cc1	–	–
COc1ccc2c3c([nH]c2c1)[C@H](CO)N(C(=O)Cc1ccccn1)CC31CCN(Cc2ccccn2)CC1	–	–
C[C@H](CO)N1C[C@H](C)[C@H](CN(C)CC2CC2)Oc2ccc(NC(=O)Nc3ccc(C(F)(F)F)cc3)cc2CC1=O	–	–
COc1ccc2c3c([nH]c2c1)[C@H](CO)N(Cc1ccccc1)CC31CN(C(=O)Cc2ccccc2)C1	·	–
Cc1ccc(S(=O)(=O)Nc2cccc3c2O[C@@H](CN(C)C(=O)NC2CCCCC2)[C@H](C)CN([C@@H](C)CO)C3=O)cc1	–	–
COc1ccc(NC(=O)Nc2ccc3c(c2)C(=O)N([C@@H](C)CO)C[C@@H](C)[C@@H](CN(C)C(=O)CCC(F)(F)F)OCCCC[C@H](C)O3)cc1	–	–
C[C@H](CO)N1C[C@H](C)[C@H](CN(C)Cc2ccc(C(=O)Nc3ccccc3N)cc2)Oc2c(NC(=O)Nc3ccc4c(c3)OCO4)cccc2C1=O	·	–
C[C@H](CO)N1C[C@H](C)[C@H](CN(C)CC2CC2)OCCCC[C@H](C)Oc2ccc(NC(=O)Nc3ccc(C(F)(F)F)cc3)cc2C1=O	–	–
COc1ccc2c3c([nH]c2c1)[C@H](CO)N(Cc1cccc(F)c1)CC31CN(CC2CC2)C1	–	-85
C[C@@H]1CN([C@@H](C)CO)C(=O)c2cccc(NC(=O)Nc3ccccc3)c2O[C@@H]1CN(C)Cc1ccc(-c2ccccc2)cc1	-101.8	–
C[C@H](CO)N1C[C@H](C)[C@@H](CN(C)Cc2cccc(F)c2)Oc2cc(-c3cccc(C#N)c3)ccc2S1(=O)=O	–	–
CC(C)CC#Cc1ccc([C@@H]2[C@@H](CO)N3CCCCN(C(=O)Nc4ccccc4)C[C@@H]23)cc1	–	–
N#C[C@H]1[C@@H](c2ccc(C#Cc3ccccc3F)cc2)[C@@H](CO)N1C(=O)C1CCCCC1	–	-93
